Assay [1] concerns the target T1, 3-phosphoinositide-dependent protein kinase 1 (Homo sapiens) (UniProt O15530).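 Further: values are mean inhibition of PDK1.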
T1 sequence (whole entry): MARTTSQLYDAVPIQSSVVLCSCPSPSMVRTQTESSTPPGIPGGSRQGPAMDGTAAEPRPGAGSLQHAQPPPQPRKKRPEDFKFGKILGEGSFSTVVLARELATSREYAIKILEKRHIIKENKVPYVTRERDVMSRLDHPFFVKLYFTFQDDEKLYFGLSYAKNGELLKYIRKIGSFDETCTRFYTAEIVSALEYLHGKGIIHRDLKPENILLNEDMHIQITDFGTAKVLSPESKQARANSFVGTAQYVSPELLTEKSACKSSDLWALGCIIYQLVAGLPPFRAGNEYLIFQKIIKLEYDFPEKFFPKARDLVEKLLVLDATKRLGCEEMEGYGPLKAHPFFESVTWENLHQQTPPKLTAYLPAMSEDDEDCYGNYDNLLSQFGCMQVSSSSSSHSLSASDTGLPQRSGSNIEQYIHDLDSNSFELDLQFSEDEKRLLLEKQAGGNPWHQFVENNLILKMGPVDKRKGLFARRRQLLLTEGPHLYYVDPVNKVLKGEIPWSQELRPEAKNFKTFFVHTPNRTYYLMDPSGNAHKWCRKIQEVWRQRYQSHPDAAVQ
Particulars: at 0.1 µM.

For assay [2], the target named is cAMP-dependent protein kinase catalytic subunit alpha (Homo sapiens) (UniProt P17612). Particulars: at 0.1 µM.
For assay [3] the target is unchanged. Particulars: at 1 µM.
In assay [4] the target is Protein kinase C alpha type (Homo sapiens) (UniProt P17252). Particulars: at 0.1 µM.
Assay [5] shares this target. Particulars: at 1 µM.
The target in assay [6] is Protein kinase C beta type (Homo sapiens) (UniProt P05771). The following applies: at 0.1 µM.
Assay [7] shares this target. Particulars: at 1 µM.
Assay [8] deals with Protein kinase C eta type (Homo sapiens) (UniProt P24723). The following applies: at 0.1 µM.
The target is the same in assay [9]. The following applies: at 1 µM.
Assay [10] has as its target Protein kinase C gamma type (Homo sapiens) (UniProt P05129). Particulars: at 0.1 µM.
The target is the same in assay [11]. Particulars: at 1 µM.
Assay [12] deals with T2, Protein kinase C iota type (Homo sapiens) (UniProt P41743).
T2 sequence (whole entry): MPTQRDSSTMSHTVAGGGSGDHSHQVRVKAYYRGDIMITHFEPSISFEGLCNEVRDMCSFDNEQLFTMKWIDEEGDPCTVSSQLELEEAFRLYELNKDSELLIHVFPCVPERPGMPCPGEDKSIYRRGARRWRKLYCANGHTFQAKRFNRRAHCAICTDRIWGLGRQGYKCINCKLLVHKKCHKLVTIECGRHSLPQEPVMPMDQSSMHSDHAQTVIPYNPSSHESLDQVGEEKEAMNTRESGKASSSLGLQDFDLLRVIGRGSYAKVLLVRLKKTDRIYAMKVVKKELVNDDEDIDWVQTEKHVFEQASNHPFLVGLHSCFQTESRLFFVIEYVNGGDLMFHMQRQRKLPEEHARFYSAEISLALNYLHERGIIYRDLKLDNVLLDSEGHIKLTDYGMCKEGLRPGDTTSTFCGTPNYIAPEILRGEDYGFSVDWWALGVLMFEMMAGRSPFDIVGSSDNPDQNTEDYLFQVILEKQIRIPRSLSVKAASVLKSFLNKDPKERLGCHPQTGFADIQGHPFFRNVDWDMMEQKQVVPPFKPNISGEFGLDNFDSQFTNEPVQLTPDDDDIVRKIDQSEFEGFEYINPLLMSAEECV
Particulars: at 0.1 µM.

Assay [13] has as its target T2, Protein kinase C iota type (Homo sapiens). The following applies: at 1 µM.
The target in assay [14] is Protein kinase C theta type (Homo sapiens) (UniProt Q04759). Particulars: at 0.1 µM.
The target is the same in assay [15]. Particulars: at 1 µM.
The target of assay [16] is Protein kinase C beta type (Homo sapiens) (UniProt P05771). The following applies: at 0.1 µM. The source holds these as a separate data set.
For assay [17] the target is unchanged. The following applies: at 1 µM. This is another data set of the same source.
The target of assay [18] is T3, Serine/threonine-protein kinase D1 (Homo sapiens) (UniProt Q15139).
T3 sequence (whole entry): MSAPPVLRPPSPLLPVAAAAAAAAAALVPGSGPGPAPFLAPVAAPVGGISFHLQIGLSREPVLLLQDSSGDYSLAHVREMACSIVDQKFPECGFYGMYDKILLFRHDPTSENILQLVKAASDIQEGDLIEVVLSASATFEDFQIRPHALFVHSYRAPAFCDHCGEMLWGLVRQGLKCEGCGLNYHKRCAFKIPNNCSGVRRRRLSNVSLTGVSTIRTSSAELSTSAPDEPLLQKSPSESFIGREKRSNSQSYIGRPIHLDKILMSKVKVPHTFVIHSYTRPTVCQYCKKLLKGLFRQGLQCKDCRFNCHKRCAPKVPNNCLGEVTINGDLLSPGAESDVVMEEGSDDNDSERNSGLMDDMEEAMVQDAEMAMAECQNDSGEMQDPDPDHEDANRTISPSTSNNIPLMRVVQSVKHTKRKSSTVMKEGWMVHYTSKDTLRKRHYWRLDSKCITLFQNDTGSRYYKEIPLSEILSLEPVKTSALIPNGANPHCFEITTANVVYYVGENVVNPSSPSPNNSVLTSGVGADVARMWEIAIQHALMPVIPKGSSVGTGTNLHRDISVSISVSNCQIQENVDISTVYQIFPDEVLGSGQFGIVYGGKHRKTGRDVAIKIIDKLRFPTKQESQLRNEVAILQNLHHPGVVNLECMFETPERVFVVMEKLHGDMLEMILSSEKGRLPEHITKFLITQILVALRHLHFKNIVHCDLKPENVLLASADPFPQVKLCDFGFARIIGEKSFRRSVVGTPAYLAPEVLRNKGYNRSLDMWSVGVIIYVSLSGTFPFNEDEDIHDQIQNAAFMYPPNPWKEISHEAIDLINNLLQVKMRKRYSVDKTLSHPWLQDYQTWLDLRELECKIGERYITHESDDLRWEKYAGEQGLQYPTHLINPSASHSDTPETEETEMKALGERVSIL
Particulars: at 0.1 µM.

For assay [19], the target named is T3, Serine/threonine-protein kinase D1 (Homo sapiens). The following applies: at 1 µM.
Assay [20] concerns the target T4, Serine/threonine-protein kinase D2 (Homo sapiens) (UniProt Q9BZL6).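 Further: reported percent inhibition values are means, part of the GSK PKIS kinase panel screen.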
T4 sequence (whole entry): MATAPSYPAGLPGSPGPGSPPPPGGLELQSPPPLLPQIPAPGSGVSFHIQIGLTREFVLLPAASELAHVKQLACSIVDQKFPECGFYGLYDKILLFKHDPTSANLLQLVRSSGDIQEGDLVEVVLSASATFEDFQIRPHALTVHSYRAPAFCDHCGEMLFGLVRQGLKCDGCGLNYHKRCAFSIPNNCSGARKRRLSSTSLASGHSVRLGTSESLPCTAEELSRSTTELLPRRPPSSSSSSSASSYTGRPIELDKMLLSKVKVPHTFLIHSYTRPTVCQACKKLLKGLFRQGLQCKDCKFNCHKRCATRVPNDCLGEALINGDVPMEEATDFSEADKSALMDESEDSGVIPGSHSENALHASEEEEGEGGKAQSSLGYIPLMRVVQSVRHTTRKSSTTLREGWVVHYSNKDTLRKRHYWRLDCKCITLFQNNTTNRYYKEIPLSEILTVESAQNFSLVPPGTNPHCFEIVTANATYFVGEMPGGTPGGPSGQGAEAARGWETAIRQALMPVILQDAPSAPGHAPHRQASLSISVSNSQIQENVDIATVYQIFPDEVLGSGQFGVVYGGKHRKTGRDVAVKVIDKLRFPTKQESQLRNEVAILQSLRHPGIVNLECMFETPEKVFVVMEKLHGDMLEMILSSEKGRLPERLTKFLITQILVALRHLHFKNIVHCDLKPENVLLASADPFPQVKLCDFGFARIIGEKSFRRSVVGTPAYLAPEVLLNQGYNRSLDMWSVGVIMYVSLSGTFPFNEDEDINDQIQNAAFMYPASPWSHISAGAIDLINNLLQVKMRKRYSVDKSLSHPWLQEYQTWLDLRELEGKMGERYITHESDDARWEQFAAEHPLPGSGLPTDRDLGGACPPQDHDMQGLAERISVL
The following applies: at 0.1 µM.

SMILES strings stand for the structures.

Chain of Protein kinase C theta type (Homo sapiens) (Q04759 whole entry, looked up): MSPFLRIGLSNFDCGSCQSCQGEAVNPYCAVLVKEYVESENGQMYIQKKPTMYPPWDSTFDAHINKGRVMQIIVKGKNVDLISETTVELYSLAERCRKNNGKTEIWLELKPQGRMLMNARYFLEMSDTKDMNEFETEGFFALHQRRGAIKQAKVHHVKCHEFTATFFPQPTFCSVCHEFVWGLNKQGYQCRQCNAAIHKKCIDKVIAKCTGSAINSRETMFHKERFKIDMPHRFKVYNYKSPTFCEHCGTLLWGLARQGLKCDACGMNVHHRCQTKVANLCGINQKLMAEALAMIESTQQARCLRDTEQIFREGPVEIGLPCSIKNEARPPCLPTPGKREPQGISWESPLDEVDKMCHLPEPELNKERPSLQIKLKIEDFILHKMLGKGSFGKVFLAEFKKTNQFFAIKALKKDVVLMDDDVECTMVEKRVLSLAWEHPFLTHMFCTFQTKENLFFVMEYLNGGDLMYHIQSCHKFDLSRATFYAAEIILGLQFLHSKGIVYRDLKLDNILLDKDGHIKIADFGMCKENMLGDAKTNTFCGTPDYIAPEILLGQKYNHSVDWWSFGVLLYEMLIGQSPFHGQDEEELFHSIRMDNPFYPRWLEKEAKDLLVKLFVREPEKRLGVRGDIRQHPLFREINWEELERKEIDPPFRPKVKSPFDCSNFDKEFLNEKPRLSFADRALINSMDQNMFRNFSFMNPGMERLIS
Chain of Protein kinase C eta type (Homo sapiens) (P24723 whole entry): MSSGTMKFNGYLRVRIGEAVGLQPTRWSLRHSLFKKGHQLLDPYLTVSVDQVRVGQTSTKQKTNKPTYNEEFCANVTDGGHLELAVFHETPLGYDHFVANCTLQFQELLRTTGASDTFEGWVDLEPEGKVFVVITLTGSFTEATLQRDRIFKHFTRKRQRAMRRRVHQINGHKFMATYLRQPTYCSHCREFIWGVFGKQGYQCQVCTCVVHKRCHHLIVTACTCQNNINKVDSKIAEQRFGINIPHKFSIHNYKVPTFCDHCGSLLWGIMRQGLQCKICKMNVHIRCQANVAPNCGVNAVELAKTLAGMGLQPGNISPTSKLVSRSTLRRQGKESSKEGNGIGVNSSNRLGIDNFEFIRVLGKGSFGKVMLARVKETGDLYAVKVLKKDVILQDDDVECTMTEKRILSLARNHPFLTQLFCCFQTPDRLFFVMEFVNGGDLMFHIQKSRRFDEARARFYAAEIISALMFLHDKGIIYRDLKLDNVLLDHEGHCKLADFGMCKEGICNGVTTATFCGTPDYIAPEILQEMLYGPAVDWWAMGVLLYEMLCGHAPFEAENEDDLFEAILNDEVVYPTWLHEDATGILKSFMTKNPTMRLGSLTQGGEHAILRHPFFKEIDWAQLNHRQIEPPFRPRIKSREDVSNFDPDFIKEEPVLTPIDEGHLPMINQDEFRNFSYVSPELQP
Chain of Protein kinase C beta type (Homo sapiens) (P05771 2-671 limits assumed): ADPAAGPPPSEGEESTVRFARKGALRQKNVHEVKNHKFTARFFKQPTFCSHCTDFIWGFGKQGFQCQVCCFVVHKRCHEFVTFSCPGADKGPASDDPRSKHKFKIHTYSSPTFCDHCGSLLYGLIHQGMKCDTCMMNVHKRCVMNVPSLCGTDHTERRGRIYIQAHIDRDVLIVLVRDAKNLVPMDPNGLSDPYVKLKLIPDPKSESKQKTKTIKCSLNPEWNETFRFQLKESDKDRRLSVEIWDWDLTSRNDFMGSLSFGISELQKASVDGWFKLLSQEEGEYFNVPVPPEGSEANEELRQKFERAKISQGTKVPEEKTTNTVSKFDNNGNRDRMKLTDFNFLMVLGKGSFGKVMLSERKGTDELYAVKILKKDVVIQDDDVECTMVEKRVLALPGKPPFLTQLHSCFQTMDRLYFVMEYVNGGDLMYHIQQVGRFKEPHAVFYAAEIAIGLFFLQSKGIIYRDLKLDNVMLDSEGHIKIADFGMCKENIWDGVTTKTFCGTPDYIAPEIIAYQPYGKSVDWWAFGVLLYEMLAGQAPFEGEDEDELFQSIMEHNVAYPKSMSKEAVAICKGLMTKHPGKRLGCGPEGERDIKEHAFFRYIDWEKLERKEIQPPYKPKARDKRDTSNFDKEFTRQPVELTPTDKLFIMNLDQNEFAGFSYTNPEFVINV

With `COC(=O)c1sc(-n2cnc3cc(OC)c(OC)cc32)cc1OCc1ccccc1C(F)(F)F`, the inhibition (commonly the drop in the measured response relative to a control, in per cent) is 1.42% in [1]; 1.59% in [2]; 0.74% in assay [3]; 0.62% in assay [4]; 1.49% in assay [5]; -0.94% in [6]. In addition, the inhibition came to 0.17% in assay [7]; 2.15% in [8]; 0.99% in assay [9]; 3.39% in assay [10]; 2.66% in [11]; 0.97% in assay [12]. Further, the inhibition worked out at 2.66% in assay [13]; 1.11% in assay [14]; 0.41% in assay [15]; 0.96% in assay [16]; 1.08% in assay [17]; 3.64% in assay [18]. The results for the inhibition in [19] and in [20] were 5.12% and 4.89%, respectively.
Regarding `Cc1ccc(O)cc1Nc1ccnc2cc(-c3ccccn3)ccc12`, the inhibition in [1] is 3.22%; in assay [2] it was 1.65%; in [3], 0.73%; in assay [4] it was 0.94%; in [5], 1.06%; in assay [6], -0.22%. For the same compound, the inhibition in assay [7] is 0.21%; in assay [8], 4.81%; in [9], 3.71%; in assay [10] it was 5.48%; in assay [11], 4.48%; in assay [12], 2.29%. For the same compound, the inhibition is 4.56% in [13]; 2.6% in assay [14]; 1.93% in assay [15]; 1.13% in assay [16]; 1.55% in [17]; 5.06% in [18]. Besides, the inhibition in [19] was 28.9%; in assay [20] it was 6.27%.
Consider `CCCN(CCS(C)(=O)=O)Cc1ccc(-c2ccc3ncnc(Nc4ccc(OCc5cccc(F)c5)c(Cl)c4)c3c2)o1`, for which the inhibition stood at 1.25% in assay [1]; 0.67% in assay [2]; 1.36% in assay [3]; 0.08% in assay [4]; 1.04% in [5]; 0.26% in [6]. Besides, the inhibition in assay [7] worked out at 0.52%; in assay [8], 2.45%; in [9] it was 3.94%; in [10] it was 1.25%; in assay [11] it was 2.5%; in [12], 1.67%. Moreover, the inhibition is -0.59% in [13]; 0.4% in [14]; 0.62% in assay [15]; 1.13% in assay [16]; 2.02% in [17]; 1.1% in assay [18]. In addition, the inhibition in assay [19] was determined as 2.52%; in assay [20], 0.95%.
With `CNC(=O)c1cncc(/C=C/c2ccccc2Cl)c1`, the inhibition in [1] is -0.25%; in [2], 1.4%; in [3] it was 3.17%; in assay [4] it was 0.42%; in [5] it was -0.07%; in assay [6] it was 2.7%. Besides, the inhibition in assay [7] was 5.12%; in assay [8], 1.33%; in assay [9] it was 2.39%; in assay [10] it was 3.03%; in assay [11] it was 3.18%; in [12], 1.77%. Moreover, the inhibition in assay [13] amounted to 0.56%; in assay [14] it was 1.22%; in assay [15] it was 3.14%; in [16] it was 2.46%; in assay [17] it was 1.4%; in assay [18], 1.19%. In addition, the inhibition is -1.46% in assay [19] and -1% in assay [20].

For the origin of these results see ChEMBL document CHEMBL1961873, “Compounds: GSK PKIS; Assays: Nanosyn kinase panel” (2012).
